Measured values: PubChem BioAssay (EPA / NIEHS)
A structure can be active in one record and inactive in another. Calls of active or inactive are those of the source. How the source made its calls: active means hit-call score of the fitted dose curve at least 0.9, where 1 is the maximum; inactive means score below 0.9.

Read-out: succinate dehydrogenase complex iron sulfur subunit B (SDHB), SDHB (gene 6390)
Test: LTEA_HepaRG_SDHB: Life Technologies and Expression Analysis (LTEA) Assay for succinate dehydrogenase complex iron sulfur subunit B (SDHB) using HepaRG (AID 2283528)
Conditions: mRNA level, 48 h; actives raise or lower the signal
How it was run: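 A human HepaRG culture in serum-free induction medium received test chemicals for 48 h over an eight-point range capped at 100 uM. SDHB expression change was quantified by qRT-PCR.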

SMILES	outcome	AC50
CC1(c2ccc(Oc3ccccc3)cc2)OC(=O)N(Nc2ccccc2)C1=O (stereo not drawn)	inactive	
CC(C)N(C(=O)COc1nnc(C(F)(F)F)s1)c1ccc(F)cc1	inactive	
O=S(=O)(O)C(F)(F)C(F)(F)C(F)(F)C(F)(F)C(F)(F)C(F)(F)C(F)(F)C(F)(F)F	inactive	9.92 µM (active)
CCOCN(C(=O)CCl)c1c(C)cccc1CC	inactive	
CC(C)(C)C(O)C(Oc1ccc(Cl)cc1)n1cncn1 (stereo not drawn)	inactive	
Oc1ccc(Cl)cc1Cc1ccccc1	inactive	
CCN(CC)C(=O)SCc1ccc(Cl)cc1	inactive	
CCC(C)(C)C(=O)OC1=C(c2ccc(Cl)cc2Cl)C(=O)OC12CCCCC2	inactive	
O=S1OCC2C(CO1)C1(Cl)C(Cl)=C(Cl)C2(Cl)C1(Cl)Cl (stereo not drawn)	inactive	
CNC(=O)Oc1ccccc1OC(C)C	inactive	
Oc1cc(Cl)ccc1Oc1ccc(Cl)cc1Cl	inactive	
CC1(C)C(C=C(Cl)Cl)C1C(=O)OC(C#N)c1ccc(F)c(Oc2ccccc2)c1 (stereo not drawn)	inactive	
CCC(C)Nc1c([N+](=O)[O-])cc(C(C)(C)C)cc1[N+](=O)[O-] (stereo not drawn)	inactive	
COP(=S)(OC)Oc1ccc(SC)c(C)c1	inactive	
CCOC1Oc2ccc(OS(C)(=O)=O)cc2C1(C)C (stereo not drawn)		9.92 µM (active)
N#Cc1c(Cl)c(Cl)c(Cl)c(C#N)c1Cl	inactive	
O=[N+]([O-])/N=C1\NCCN1Cc1ccc(Cl)nc1		25.8 µM (active)
C[C@H]1[C@H](c2ccc(Cl)cc2)SC(=O)N1C(=O)NC1CCCCC1		26.7 µM (active)
CN1CSC(=S)N(C)C1	inactive	
COP(=S)(OC)Oc1ccc([N+](=O)[O-])cc1	inactive	
O=C1c2ccccc2C(=O)N1SC(Cl)(Cl)Cl	inactive	
C#CCN1C(=O)COc2cc(F)c(N3C(=O)C4=C(CCCC4)C3=O)cc21	inactive	
